# Data: PubChem BioAssay (Tox21)
# The source made the active and inactive calls. A call without a number means that no potency is given here. Calls follow the shape of the full dose curve.
# Target: Acetylcholinesterase (Homo sapiens) (UniProt P22303)
# Assay: Acetylcholinesterase (AChE) small molecule antagonists: enzyme-based qHTS assay with human liver microsomes (AID 1347399); also: nearly all actives have a fitted effect of over 60% in size
# Conditions: Potency: qHTS inhibition; outcome: qHTS inhibition; series mostly up to 115 µM
# Summary of the method: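 Recombinant human AChE (50 mU/mL in the enzyme mix) and human liver microsomes (0.25 mg/mL final) were preincubated with compound and NADPH (0.25 mg/mL final) for 30 min at 37 C. Acetylthiocholine/DTNB was then added; thiocholine was read colorimetrically after 10 min at room temperature.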
# Acetylcholinesterase (Homo sapiens), sequence (P22303 whole entry, looked up): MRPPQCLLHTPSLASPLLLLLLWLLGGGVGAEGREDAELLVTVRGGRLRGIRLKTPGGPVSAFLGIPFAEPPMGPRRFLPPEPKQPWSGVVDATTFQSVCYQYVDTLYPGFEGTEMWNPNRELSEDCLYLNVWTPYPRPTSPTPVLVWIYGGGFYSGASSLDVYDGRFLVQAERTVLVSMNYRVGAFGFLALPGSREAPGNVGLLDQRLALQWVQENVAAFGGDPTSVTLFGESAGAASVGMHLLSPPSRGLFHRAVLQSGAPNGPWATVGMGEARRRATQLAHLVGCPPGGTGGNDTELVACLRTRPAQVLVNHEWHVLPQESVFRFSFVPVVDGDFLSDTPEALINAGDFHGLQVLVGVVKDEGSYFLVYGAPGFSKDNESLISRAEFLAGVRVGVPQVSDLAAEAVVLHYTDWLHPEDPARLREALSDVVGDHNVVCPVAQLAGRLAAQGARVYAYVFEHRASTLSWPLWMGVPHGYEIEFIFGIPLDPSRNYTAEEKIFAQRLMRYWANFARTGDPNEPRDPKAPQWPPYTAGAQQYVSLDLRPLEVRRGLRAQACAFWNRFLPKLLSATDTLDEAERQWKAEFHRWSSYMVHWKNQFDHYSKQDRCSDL
row,SMILES,Potency
1,COc1ccc2c(c1)c1c3n2CCN(C)C3=NCC1,inactive
2,COc1cnc(NS(=O)(=O)c2ccc(N)cc2)nc1,inactive
3,CC(=O)N[C@@H](CCC(=O)O)C(=O)O,inactive
4,C=C(C)c1ccccc1,inactive
5,O=C(O)c1cc(C(=O)O)c(C(=O)O)cc1C(=O)O,inactive
6,O=c1[nH]c(=O)n([C@H]2O[C@H](CO)[C@@H](O)[C@@H]2O)cc1/C=C\Br,inactive
7,CC(=O)OC(OC(C)=O)c1ccc([N+](=O)[O-])o1,inactive
8,COc1cccc(O)c1O,inactive
9,Cc1ccc(O)cn1,inactive
10,O=C(O)c1ccccc1C(=O)Nc1ccc(S(=O)(=O)Nc2nccs2)cc1,inactive
11,CC[N+](C)(CC)CCOC(=O)C(O)(c1ccccc1)C1CCCCC1 (stereo not given),inactive
12,CC(=O)Nc1cccc(C)c1,inactive
13,CCOC(=O)CS,inactive
14,CCOc1ccccc1OCC,inactive
15,CC(C)(O)c1ccccc1CC[C@@H](SCC1(CC(=O)O)CC1)c1cccc(/C=C/c2ccc3ccc(Cl)cc3n2)c1,inactive
16,O=C(N[C@H](CO)[C@H](O)c1ccc([N+](=O)[O-])cc1)C(Cl)Cl,inactive
17,CCC(Cl)CCC(Cl)C(Cl)CC(Cl)C(Cl)C(Cl)CCl (stereo not given),inactive
18,C#C[C@]1(OC(C)=O)CC[C@H]2[C@@H]3CCC4=C/C(=N/O)CC[C@@H]4[C@H]3CC[C@@]21CC,inactive
19,ON=C1CCCC1,inactive
20,C1CCC2(CCCCO2)OC1,inactive

row,SMILES,Potency
1,Cc1c(C(=O)NCCO)[n+](=O)c2ccccc2n1[O-],inactive
2,CCO[Si](C)(OCC)OCC,inactive
3,CCCC(CC)CCCCCCCN (stereo not given),inactive
4,CC(C)CCCCOC(=O)c1ccccc1C(=O)OCCCCC(C)C,inactive
5,CC(C)(C)C1CCC(CC2=C(O)c3ccccc3C(=O)C2=O)CC1 (stereo not given),inactive
6,CCCCCCCC[Si](OCC)(OCC)OCC,inactive
7,CC[C@H]1CC[C@H](NCc2cc3c(cc2OC)[C@H]2C[C@H]2C(=O)N3C)[C@H](c2ccccc2)N1,inactive
8,CCC(C)COC(=O)CC(C)C (stereo not given),inactive
9,COC(=O)c1ccc(I)cc1S(=O)(=O)NC(=O)Nc1nc(C)nc(OC)n1,inactive
10,CC(C)(C)C(=O)/C=C/c1ccc(Cl)cc1,inactive
11,O=C(O)CCCc1ccccc1,inactive
12,O=C(/C=C/c1ccccc1)OC/C=C/c1ccccc1,inactive
13,ClC(Cl)(Br)Br,inactive
14,C=C(C)C(=O)OCCC[Si](Cl)(Cl)Cl,inactive
15,CC(C)NC(=O)c1ccc(C=O)cc1,inactive
16,CC(C(=O)O)c1ccc2c(c1)Cc1cccnc1O2 (stereo not given),inactive
17,CO[Si](C)(OC)c1ccccc1,inactive
18,CC/C=C\CC/C=C/CO,inactive
19,COc1cccc([C@H](O)C2CCN(CCc3ccc(F)cc3)CC2)c1OC,inactive
20,CCOc1ccc2c(c1)C(C)CC(C)(C)N2 (stereo not given),inactive
